Laboratory results published in PubChem BioAssay.
Records with an inconclusive call do not appear. Calls of active or inactive are those of the source.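 The calls were made as follows, unless noted: active = normalized viability below 100% at a tested concentration; inactive = the rest.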

Legend:
[1] = viability loss in pontine glioma line – cell-based, SU-DIPG-XVII, MIPE5.0, CellTiter-Glo, qHTS, dose response (AID 1347060; cut-off not given, nearly all actives have AC50 up to about 26 µM;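 also: cells exposed to compound for 48 hours before viability readout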); conditions: CellTiter-Glo ATP luminescence
[2] = viability loss in pontine glioma line – cell-based, SU-DIPG-XIII, MIPE4.0, CellTiter-Glo, qHTS, dose response (AID 1347061; cut-off not given, nearly all actives have AC50 up to about 37 µM;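 also: cells exposed to compound for 48 hours before readout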); conditions: CellTiter-Glo ATP luminescence
[3] = viability loss in pontine glioma line – cell-based, JHH-DIPG-1, MIPE4.0, CellTiter-Glo, qHTS, dose response (AID 1347062; cut-off not given, nearly all actives have AC50 up to about 27 µM;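 also: cells exposed to compound for two days before readout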); conditions: JHH-DIPG-1 viability, CellTiter-Glo ATP luminescence
[4] = viability loss in pontine glioma line – cell-based, SU-DIPG-IV, MIPE4.0, CellTiter-Glo, qHTS, dose response (AID 1347063; cut-off not given, nearly all actives have AC50 up to about 30 µM;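 also: compound exposure lasted 48 hours before the viability readout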); conditions: CellTiter-Glo ATP luminescence
[5] = viability loss in pontine glioma line – cell-based, SU-DIPG-XIII, MIPE5.0, CellTiter-Glo, qHTS, dose response (AID 1347064; cut-off not given, nearly all actives have AC50 up to about 23 µM;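 also: cells exposed to compound for 48 hours before the viability read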); conditions: CellTiter-Glo ATP luminescence
[6] = viability loss in pontine glioma line – cell-based, SU-DIPG-XXV, MIPE5.0, CellTiter-Glo, qHTS, dose response (AID 1347065; cut-off not given, nearly all actives have AC50 up to about 26 µM;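 also: cells exposed to compound for 48 hours before ATP readout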); conditions: CellTiter-Glo ATP luminescence
[7] = growth inhibition of DIPG cells – cell-based, MIPE4.0 library, CellTiter-Glo luminescence, qHTS (AID 1347066; cut-off not given, nearly all actives have AC50 up to about 30 µM;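 also: cells exposed to compound for 48 hours before readout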); conditions: SU-DIPG-VI viability, CellTiter-Glo ATP luminescence
[8] = JHH-DIPG-1 glioma cell viability, MIPE5.0 library, CellTiter-Glo luminescence, qHTS (AID 1347067; cut-off not given, nearly all actives have AC50 up to about 26 µM;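 also: cells exposed to compound for 48 hours before readout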); conditions: JHH-DIPG-1 glioma viability, CellTiter-Glo ATP luminescence
[9] = growth inhibition of DIPG cells – cell-based, MIPE5.0 library, qHTS (AID 1347068; cut-off not given, nearly all actives have IC50 up to about 30 µM;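 also: cells exposed to compound for 48 hours before viability readout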); conditions: SU-DIPG-XXV viability
[10] = viability loss with induced miR-34 in A549 – imaging, A549 dox-inducible miR-34, nuclei and caspase counts, primary screen (AID 1347080;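 active = compounds whose cell count with miR-34 switched on is under 0.7 times the count with it off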); conditions: A549 miR-34 inducible, Hoechst nuclei count, 48 h
[11] = compounds altering HSF1 focus formation in cells – imaging, Selleck Cancer Library (AID 1347162; in the data active = plate-normalised HSF1 focus index below about 0.46); conditions: human cells, HSF1 nuclear foci imaging, at 10 µM; SSMD: measured here: HSF1 foci SSMD mean; cell count: measured here: cell number; plate-normalised HSF1 focus index: stronger effect = lower value
[12] = MELAS cybrid and Rieske KO viability enhancers – cell-based, MELAS cybrids, Rieske KO mouse fibroblasts, CellTiter-Glo, primary screen (AID 1508586;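 active = mean z-score across replicates of 1.96 or higher in either the MELAS or the Rieske mutant cell line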;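 also: z relative to plate mean and SD of compound and empty wells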); conditions: low glucose
[13] = drug combination growth inhibition, ovarian cancer – cell-based, oncology-focused library, rucaparib conditional, profiling panel (AID 1508598); conditions: patient-derived ovarian cancer cells, CellTiter-Glo viability, 144 h, stronger effect = lower value

COc1ncc(-c2ccc3nccc(-c4ccnnc4)c3c2)cc1NS(=O)(=O)c1ccc(F)cc1F
0.656: fold change ([10]; measured here: relative caspase fold change +Dox/-Dox)
1220: cell count ([10]; measured here: total cells without miR-34 induction)
1270: cell count ([10]; measured here: total cells with miR-34 induction, stronger effect = lower value)
-1.81: SSMD [11]
-2.62: z-score ([12]; Rieske KO mouse fibroblast survival, CellTiter-Glo 72 h)
active: AC50 [1] 26.3 nM | AC50 [2] 46.9 nM | AC50 [3] 1660 nM | AC50 [4] 10.5 nM | AC50 [5] 46.8 nM | AC50 [6] 16.6 nM | AC50 [7] 33.2 nM | AC50 [8] 93.4 nM | IC50 [9] 105 nM | viability ([13]; at 0.000305 µM, OCI-P5x cells, with rucaparib 20 µM, 100% = cells with rucaparib alone) 86.7% | viability ([13]; at 0.000305 µM, OCI-P5x cells, without rucaparib) 84.8% | viability ([13]; at 0.00122 µM, OCI-C5x cells, with rucaparib 10 µM, 100% = cells with rucaparib alone) 84.7% | viability ([13]; at 0.00122 µM, OCI-C5x cells, without rucaparib) 89.8% | viability ([13]; at 0.00122 µM, OCI-P5x cells, with rucaparib 20 µM, 100% = cells with rucaparib alone) 67.8% | viability ([13]; at 0.00122 µM, OCI-P5x cells, without rucaparib) 69.1% | viability ([13]; at 0.00488 µM, OCI-C5x cells, with rucaparib 10 µM, 100% = cells with rucaparib alone) 62.5% | viability ([13]; at 0.00488 µM, OCI-C5x cells, without rucaparib) 53.2% | viability ([13]; at 0.00488 µM, OCI-P5x cells, with rucaparib 20 µM, 100% = cells with rucaparib alone) 43.9% | viability ([13]; at 0.00488 µM, OCI-P5x cells, without rucaparib) 46.3% | viability ([13]; at 0.0195 µM, OCI-C5x cells, with rucaparib 10 µM, 100% = cells with rucaparib alone) 39.4% | viability ([13]; at 0.0195 µM, OCI-C5x cells, without rucaparib) 37.6% | viability ([13]; at 0.0195 µM, OCI-P5x cells, with rucaparib 20 µM, 100% = cells with rucaparib alone) 31.6% | viability ([13]; at 0.0195 µM, OCI-P5x cells, without rucaparib) 27% | viability ([13]; at 0.0781 µM, OCI-C5x cells, with rucaparib 10 µM, 100% = cells with rucaparib alone) 32.8% | viability ([13]; at 0.0781 µM, OCI-C5x cells, without rucaparib) 30.6% | viability ([13]; at 0.0781 µM, OCI-P5x cells, with rucaparib 20 µM, 100% = cells with rucaparib alone) 24.3% | viability ([13]; at 0.0781 µM, OCI-P5x cells, without rucaparib) 17.1% | viability ([13]; at 0.313 µM, OCI-C5x cells, with rucaparib 10 µM, 100% = cells with rucaparib alone) 23.7% | viability ([13]; at 0.313 µM, OCI-C5x cells, without rucaparib) 23.6% | viability ([13]; at 0.313 µM, OCI-P5x cells, with rucaparib 20 µM, 100% = cells with rucaparib alone) 17.6% | viability ([13]; at 0.313 µM, OCI-P5x cells, without rucaparib) 11% | viability ([13]; at 1.25 µM, OCI-C5x cells, with rucaparib 10 µM, 100% = cells with rucaparib alone) 23.9% | viability ([13]; at 1.25 µM, OCI-C5x cells, without rucaparib) 23.5% | viability ([13]; at 1.25 µM, OCI-P5x cells, with rucaparib 20 µM, 100% = cells with rucaparib alone) 13.9% | viability ([13]; at 1.25 µM, OCI-P5x cells, without rucaparib) 8.06% | viability ([13]; at 5 µM, OCI-C5x cells, with rucaparib 10 µM, 100% = cells with rucaparib alone) 10.5% | viability ([13]; at 5 µM, OCI-C5x cells, without rucaparib) 9.68% | viability ([13]; at 5 µM, OCI-P5x cells, with rucaparib 20 µM, 100% = cells with rucaparib alone) 2.14% | viability ([13]; at 5 µM, OCI-P5x cells, without rucaparib) 1.41%
6380: cell count [11]
inactive: fold change ([10]; stronger effect = lower value, cell number ratio, induced over uninduced) 1.04 | plate-normalised HSF1 focus index [11] 0.907 | z-score ([12]; MELAS cybrid survival, CellTiter-Glo 48 h, stronger effect = higher value) 1.15 | viability ([13]; at 0.000305 µM, OCI-C5x cells, with rucaparib 10 µM, 100% = cells with rucaparib alone) 107% | viability ([13]; at 0.000305 µM, OCI-C5x cells, without rucaparib) 105%

COc1cc(=C2C=c3ccccc3=N2)[nH]/c1=C/c1[nH]c(C)cc1C
active: AC50 [1] 6610 nM | AC50 [2] 14800 nM | AC50 [3] 4690 nM | AC50 [4] 5900 nM | AC50 [5] 3320 nM | AC50 [6] 2090 nM | AC50 [7] 2640 nM | AC50 [8] 5900 nM | IC50 [9] 16600 nM

CN1CCN(Cc2ccc(NC(=O)Nc3ccc(Oc4cc(NC(=O)C5CC5)ncn4)cc3)cc2C(F)(F)F)CC1
active: AC50 [1] 468 nM | AC50 [2] 5900 nM | AC50 [3] 118 nM | AC50 [4] 235 nM | AC50 [5] 525 nM | AC50 [6] 417 nM | AC50 [7] 2960 nM | AC50 [8] 372 nM | IC50 [9] 417 nM

CC(=O)NCC(=O)N1[C@@H]2CC[C@H]1c1ccc(Nc3ncc(C(F)(F)F)c(NC4CCC4)n3)cc12
active: AC50 [1] 417 nM | AC50 [2] 1660 nM | AC50 [3] 5900 nM | AC50 [4] 1870 nM | AC50 [5] 661 nM | AC50 [6] 186 nM | AC50 [7] 2640 nM | AC50 [8] 1860 nM | IC50 [9] 833 nM

Cc1cnc(Nc2ccc(CN3CCOCC3)cc2)nc1Nc1cccc(S(=O)(=O)NC(C)(C)C)c1
active: AC50 [1] 4170 nM | AC50 [2] 10500 nM | AC50 [3] 11800 nM | AC50 [4] 11800 nM | AC50 [5] 3320 nM | AC50 [6] 3320 nM | AC50 [7] 8330 nM | AC50 [8] 5900 nM | IC50 [9] 3720 nM

Cc1c(CN2CCN(C(=O)[C@H](C)O)CC2)sc2c(N3CCOCC3)nc(-c3cnc(N)nc3)nc12
active: AC50 [1] 590 nM | AC50 [2] 1870 nM | AC50 [3] 1870 nM | AC50 [4] 41.8 nM | AC50 [5] 590 nM | AC50 [6] 209 nM | AC50 [7] 935 nM | AC50 [8] 372 nM | IC50 [9] 934 nM
